The record followed here is PubChem BioAssay (Tox21).

Unmarked numbers belong to inactive results. Results filed as inconclusive are left out. Activity calls are given as the source filed them. Calls follow the shape of the dose curve; as a rule, active = well fitted curve in the direction sought with a large enough effect in the repeat runs; inconclusive = weak or mixed curves; inactive = no such curve, though single readings can be large; an effect the other way counts as inactive or inconclusive.

Experiment [1] can be described thus: A CellTox Green Cytotoxicity Assay to monitor cytotoxicity in HEK293 cells - 32 hour (AID 1224881). Also: nearly all actives have a fitted effect of over 40% in size. The method in brief:
(§1)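 Nonlytic real-time cytotoxicity: HEK293 + CellTox Green reagent plated, 5 h preincubation, pintool compound addition (23 nL in DMSO), 37 C for 40 h, fluorescence measured at successive time points.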

A short description of experiment [2]: A CellTox Green Cytotoxicity Assay to monitor cytotoxicity in HepG2 cells - 0 hour (AID 1224882). Also: nearly all actives have a fitted effect of over 35% in size. The gist of the method: (§2)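 Read-out is fluorescence of a cyanine dye excluded from live cells that stains DNA of dead HepG2 cells, with signal proportional to cytotoxicity. Plates were read at 0, 8, 16, 24, 32 and 40 h after compound addition.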
A short description of experiment [3]: A CellTox Green Cytotoxicity Assay to monitor cytotoxicity in HepG2 cells - 32 hour (AID 1224883). Also: nearly all actives have a fitted effect of over 50% in size. The method in brief:
as §2

Experiment [4] is described as follows: A CellTox Green Cytotoxicity Assay to monitor cytotoxicity in HEK293 cells - 8 hour (AID 1224884). Also: nearly all actives have a fitted effect of over 35% in size. The gist of the method: as §1
Experiment [5] in a line: qHTS RealTime-Glo MT Cell Viability Assay in HepG2 cells - 16 hour (AID 1224885). Also: nearly all actives have a fitted effect of over 50% in size. The method in brief: (§3)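 HepG2 cells (600/well) were dispensed with RealTime-Glo reagents, incubated 5 h at 37 °C, then treated with compounds in DMSO for up to 40 h. Nonlytic NanoLuc luminescence reflecting viable cells was read at each stated time point.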
(Quantitative high-throughput screening tests each substance at several concentrations.)

Experiment [6] can be described thus: qHTS RealTime-Glo MT Cell Viability Assay in HEK293 cells - 24 hour (AID 1224886). Also: top concentration of the series differs between compounds; nearly all actives have a fitted effect of over 50% in size. The method in brief: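 HEK293 cells seeded with NanoLuc/prosubstrate reagent, rested 5 h at 37 C, then dosed and kept at 37 C up to 40 h. Nonlytic real-time luminescence from viable cells read at 0, 8, 16, 24, 32 and 40 h.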
Experiment [7] in a line: qHTS RealTime-Glo MT Cell Viability Assay in HEK293 cells - 8 hour (AID 1224887). Also: top concentration of the series differs between compounds; nearly all actives have a fitted effect of over 50% in size. The method in brief:
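Cells were seeded together with NanoLuc luciferase and a prosubstrate that viable cells reduce to a luciferase substrate. After a 5 h incubation at 37 C/5% CO2, compounds were added and luminescence was measured repeatedly during 40 h of treatment.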

A short description of experiment [8]: A CellTox Green Cytotoxicity Assay to monitor cytotoxicity in HEK293 cells - 16 hour (AID 1224888). Also: nearly all actives have a fitted effect of over 35% in size. The gist of the method: as §1
Experiment [9] is described as follows: qHTS RealTime-Glo MT Cell Viability Assay in HepG2 cells - 0 hour (AID 1224889). Also: nearly all actives have a fitted effect of over 50% in size. Also: potency is read from the fitted curve at half-maximal effect. The method in brief: as §3
Experiment [10] can be described thus: A CellTox Green Cytotoxicity Assay to monitor cytotoxicity in HepG2 cells - 8 hour (AID 1224890). Also: nearly all actives have a fitted effect of over 45% in size. The method in brief:
as §2

As for `CCCCCCOC(=O)CCCCC(=O)OCCCCCC`, the Potency entry in [1], in experiment [2], in experiment [3], in experiment [4], in experiment [5] and in [6] was “inactive” in each case. Besides, the Potency result in [7], in experiment [8], in [9] and in [10] was “inactive” throughout.
Regarding `CN(C)CCCNCCCN(C)C`, the Potency result in experiment [1], in experiment [2], in experiment [3], in experiment [4], in experiment [5] and in [6] was “inactive” throughout. The Potency entry in experiment [7], in experiment [8], in experiment [9] and in experiment [10] was “inactive” each time.
Regarding `NS(=O)(=O)c1ccc(C(=O)O)cc1`, the Potency result in experiment [1], in [2], in experiment [3], in experiment [4], in experiment [5] and in experiment [6] was “inactive” throughout. Moreover, the Potency result in experiment [7], in experiment [8] and in [9] was “inactive” in each case.
In the case of `FC1(F)C(F)(F)C(F)(F)C2(F)C(F)(F)C(F)(F)C(F)(F)C(F)(F)C2(F)C1(F)F` (centres undefined), the Potency entry in experiment [1], in [2], in experiment [3], in experiment [4], in [5] and in experiment [6] was “inactive” each time. Besides, the Potency result in experiment [7], in [8] and in [9] was “inactive” each time.
`CC1(C)C(O)C(C)(C)C1O` (centres undefined): the Potency result in [1], in experiment [2], in [3], in experiment [4], in experiment [5] and in [6] was “inactive” in each case. Moreover, the Potency entry in experiment [7], in [8] and in experiment [9] was “inactive” each time.
For the compound `COc1ccccc1OCC(O)CN1CCN(CC(=O)Nc2c(C)cccc2C)CC1` (centres undefined), the Potency result in experiment [1], in experiment [2], in [3], in experiment [4], in [5] and in [6] was “inactive” each time. For the same compound, the Potency entry in [7], in [8] and in [9] was “inactive” throughout.
Regarding `CN1N=C(C(N)=O)CCC1=O`, the Potency result in experiment [1], in experiment [2], in [3], in experiment [4], in experiment [5] and in experiment [6] was “inactive” in each case. The Potency entry in experiment [7], in [8], in experiment [9] and in experiment [10] was “inactive” in each case.
With `CCSC(=O)N(CC(C)C)CC(C)C`, the Potency result in experiment [1], in [2], in [3], in experiment [4], in experiment [5] and in experiment [6] was “inactive” in each case. The Potency result in experiment [7], in experiment [8] and in experiment [9] was “inactive” throughout.
For `CO/N=C(/C(=O)N[C@@H]1C(=O)N2C(C(=O)OCOC(=O)C(C)(C)C)=C(C)CS[C@H]12)c1csc(N)n1`, the Potency result in experiment [1], in experiment [2], in experiment [3], in [4], in experiment [5] and in experiment [6] was “inactive” throughout. Besides, the Potency result in [7], in experiment [8], in [9] and in experiment [10] was “inactive” each time.
Turning to `CN1C(=O)N(C)C(O)C1O` (centres undefined), the Potency result in [1], in [2], in experiment [3], in experiment [4], in experiment [5] and in [6] was “inactive” in each case. For the same compound, the Potency result in experiment [7], in experiment [8], in [9] and in [10] was “inactive” each time.
On to `CC(=O)Nc1ccc(S(N)(=O)=O)cc1`, for which the Potency entry in experiment [1], in [2], in [3], in [4], in experiment [5] and in experiment [6] was “inactive” each time. For the same compound, the Potency result in [7], in experiment [8] and in experiment [9] was “inactive” each time.
Take `CCCC(=O)O[C@]1(C(=O)CO)CC[C@H]2[C@@H]3CCC4=CC(=O)CC[C@]4(C)[C@H]3[C@@H](O)C[C@@]21C`: the Potency entry in [1], in experiment [2], in experiment [3], in experiment [4], in experiment [5] and in [6] was “inactive” throughout. In addition, the Potency entry in experiment [7], in experiment [8] and in [10] was “inactive” in each case. In addition, the Potency in [9] is 2.13 µM (active).
Consider `NC(=O)c1ccc(N)cc1`, for which the Potency result in experiment [1], in experiment [2], in experiment [3], in [4], in [5] and in [6] was “inactive” each time. The Potency result in experiment [7], in experiment [8], in [9] and in [10] was “inactive” in each case.
For `OC[C@]1(O)OC[C@@H](O)[C@H](O)[C@@H]1O`, the Potency entry in [1], in [2], in experiment [3], in experiment [4], in experiment [5] and in [6] was “inactive” each time. Further, the Potency result in [7], in [8], in experiment [9] and in experiment [10] was “inactive” each time.
As to `CO[Si](CCCOCC1CO1)(OC)OC` (centres undefined), the Potency entry in experiment [1], in experiment [2], in experiment [3], in experiment [4], in experiment [5] and in experiment [6] was “inactive” in each case. Further, the Potency result in experiment [7], in experiment [8] and in [9] was “inactive” each time.
On to `CC1=CC(C)C(C=O)CC1` (centres undefined), for which the Potency entry in [1], in experiment [2], in experiment [3], in experiment [4], in experiment [5] and in experiment [6] was “inactive” throughout. The Potency entry in experiment [7], in [8], in [9] and in experiment [10] was “inactive” throughout.
Regarding `C[C@@H]1CCN(C(=O)[C@H](CCCN=C(N)N)NS(=O)(=O)c2cccc3c2NC[C@H](C)C3)[C@@H](C(=O)O)C1`, the Potency entry in [1], in experiment [2], in experiment [3], in experiment [4], in experiment [5] and in [6] was “inactive” each time. The Potency entry in [7], in experiment [8] and in experiment [9] was “inactive” each time.
Take `O=S(O)CO`: the Potency result in [1], in experiment [2], in experiment [3], in [4], in experiment [5] and in [6] was “inactive” each time. For the same compound, the Potency result in experiment [7], in experiment [8], in experiment [9] and in experiment [10] was “inactive” throughout.
For the compound `CC(C)NC(=O)NC(C)C`, the Potency result in experiment [1], in experiment [2], in experiment [3], in experiment [4], in [5] and in experiment [6] was “inactive” in each case. Moreover, the Potency result in experiment [7], in experiment [8] and in [9] was “inactive” each time.
Regarding `CCCCCCCCCCCC`, the Potency result in experiment [1], in experiment [2], in experiment [3], in experiment [4], in experiment [5] and in experiment [6] was “inactive” throughout. Moreover, the Potency entry in experiment [7], in experiment [8], in experiment [9] and in experiment [10] was “inactive” each time.
As for `Cc1ccc(Cl)cc1Cl`, the Potency entry in experiment [1], in experiment [2], in [3], in experiment [4], in [5] and in experiment [6] was “inactive” in each case. The Potency entry in experiment [7], in [8] and in experiment [9] was “inactive” throughout.
With `C=C[Si](OC(=C)C)(OC(=C)C)OC(=C)C`, the Potency result in [1], in experiment [2], in experiment [3], in experiment [4], in experiment [5] and in [6] was “inactive” in each case. The Potency entry in experiment [7], in experiment [8], in experiment [9] and in experiment [10] was “inactive” each time.
`CC/C=C\CCOC(C)=O`: the Potency result in [1], in experiment [2], in [3], in [4], in experiment [5] and in [6] was “inactive” each time. Moreover, the Potency entry in experiment [7], in experiment [8] and in [9] was “inactive” each time.
With `N=c1nc(N2CCCCC2)cc(N)n1O`, the Potency result in experiment [1], in [2], in [3], in [4], in [5] and in [6] was “inactive” throughout. For the same compound, the Potency entry in experiment [7], in [8], in [9] and in experiment [10] was “inactive” each time.
